According to PubChem BioAssay AID602229 (The Scripps Research Institute Molecular Screening Center, 2012):
About 1,300 (0.36%) of roughly 360,000 compounds were called active. The sample holds actives, similar compounds and a random draw of the others, so the mix is not that of the screen.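 The calls were made as follows: active = inhibition above the mean of all tested compounds plus 3 SD (cut at about 70% in these data); inactive = the rest.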

Target: Photoreceptor-specific nuclear receptor (Homo sapiens) (UniProt Q9Y5X4)
Sequence (Q9Y5X4 whole entry, looked up, the tested form may be a part): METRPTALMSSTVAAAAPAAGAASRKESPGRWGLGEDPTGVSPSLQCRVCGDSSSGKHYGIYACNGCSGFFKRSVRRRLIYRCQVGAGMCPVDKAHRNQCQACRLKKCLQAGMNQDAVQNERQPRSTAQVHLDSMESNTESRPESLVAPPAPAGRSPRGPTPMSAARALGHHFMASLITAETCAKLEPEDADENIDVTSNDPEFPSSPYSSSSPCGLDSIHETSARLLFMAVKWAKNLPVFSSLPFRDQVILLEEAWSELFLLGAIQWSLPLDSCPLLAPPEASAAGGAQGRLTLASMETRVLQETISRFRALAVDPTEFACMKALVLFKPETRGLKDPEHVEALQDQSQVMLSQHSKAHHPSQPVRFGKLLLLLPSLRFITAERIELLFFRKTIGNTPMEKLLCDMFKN
Experiment: NR2E3 agonists in two-hybrid cells, primary screen, cell-based, luminescence, CHO-S, Gal4-NCOR/VP16-NR2E3 (AID 602229);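 also: 0% = DMSO with NR2E3 transfected cells and 100% = cells lacking NR2E3 construct; higher means lower luciferase signal from less NR2E3 corepressor binding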
Details: luciferase, at 3.98 µM, active compounds read high

Inhibition of corepressor binding, active:
COc1cc(CC(=O)Nc2nc(-c3ccc(F)c(F)c3)cs2)cc(OC)c1OC 103%
COc1ccc(S(=O)(=O)NCCCCOc2ccc(Cl)cc2)cc1 96.7%
Cc1ccc(S(=O)(=O)N2[C@@H](c3ccc(Br)cc3)C(C(=O)O)=C[C@H]2CC2CCCC2)cc1 77.4%
CN(Cc1cn(Cc2ccc(C(F)(F)F)cc2)nn1)C1CN(Cc2cn(Cc3ccc(C(F)(F)F)cc3)nn2)S(=O)(=O)C1 (stereo unspecified) 86%
Oc1c(Cl)cc(Cl)c(Cl)c1Cc1c(O)c(Cl)cc(Cl)c1Cl 90.7%
c1ccc(C(=NNc2nc3ccccc3s2)c2ccccn2)cc1 89.7%
OC[C@@H]1CN(Cc2ccc(-c3ccccc3)cc2)C[C@H](n2cnc3c(NC4CCCC4)ncnc32)O1 91.4%
Cc1ccsc1C(=O)OCC(=O)c1cc(C)n(CC2CCCO2)c1C (stereo unspecified) 89.5%

Inhibition of corepressor binding, inactive:
COc1ccc(NC(=O)CC2SC(N3CCCCC3)=NC2=O)cc1OC (stereo unspecified) 8.6%
O=S1(=O)CC(N2CCSCC2)CN1Cc1cn(Cc2cccc(Cl)c2)nn1 (stereo unspecified) -19.4%
Cc1nc2ccccc2c(C(=O)O)c1-c1ccccn1 -21.4%
Cc1ccc(O/C=C2\OC(=O)c3ccccc32)cc1 -37.1%
O=C(CN1CCSCC1)N/N=C/c1ccc(F)cc1F -6.92%
CCCOc1ccc(Cc2c(O)nc(SC)[nH]c2=O)cc1C -21.5%
COc1ccccc1CNc1nc(Nc2ccccc2Cl)c2sccc2n1 64.7%
CCN(C(=O)CSc1nnnn1-c1ccc(OC)cc1)C1CCS(=O)(=O)C1 (stereo unspecified) -16.1%
CCN(CC)C(=O)CSc1nnc(CNc2ccc(F)cc2)n1Cc1ccco1 -4.24%
O=C(C1CCC1)N1CCc2cc(S(=O)(=O)NCc3cccnc3)ccc21 10%
COc1cc(CCC(=O)Nc2ccncc2Cl)cc(OC)c1OC -4.52%
N#Cc1ccc(COC(=O)Cn2nnc(-c3ccccc3)n2)cc1 19.6%
O=C(CN(CC1CCCO1)C(=O)CNS(=O)(=O)c1ccccc1)NCc1ccccc1 (stereo unspecified) -7.79%
COc1ccc(CCNC(=O)COC(=O)Cc2cc(OC)c(OC)c(OC)c2)cc1 0.01%
Cc1csc(OCC(=O)Nc2ccc(C)c(C)c2)n1 -16.6%
O=C(CN1CCN(C(=O)c2ccco2)CC1)Nc1ccc(Cl)c(C(F)(F)F)c1 -9.37%
Cc1csc(NC(=O)CSc2ccc(-c3ccc(F)cc3)nn2)n1 11.9%
O=C(Nc1cccc(Cl)c1)Nc1ccccc1NS(=O)(=O)c1cccs1 -13.8%
CCCCN1C(=O)CC(N2CCOCC2)C1=O (stereo unspecified) -4.28%
COC(=O)c1sccc1NS(=O)(=O)c1ccc(F)cc1F -9.53%
COc1cccc(NS(=O)(=O)c2ccc(-c3coc(C)n3)cc2)c1 50.6%
CSc1ncccc1C(=O)Nc1nc2ccc(F)cc2s1 47.5%
Cc1ccc(S(=O)(=O)NCc2nc3ccccc3c(=O)n2N)cc1 22.2%
CCc1ccc(CNC(=O)CCc2nc(-c3cccs3)no2)cc1 -4.34%
O=C(NCc1ccc(F)cc1F)[C@@H]1CCCN1C(=O)[C@@H]1CCCN1C(=O)c1cccc(Cl)c1 4.78%
CSCCC(c1nnnn1Cc1ccccc1)N1CCN(C/C=C/c2ccccc2)CC1 (stereo unspecified) 4.41%
NC(=O)C1CCN(CC(O)CSc2ccc(F)cc2)CC1 (stereo unspecified) -11.6%
COc1ccc(C(C(=O)NCC2CCCO2)N(C(=O)Cn2nnc3ccccc32)c2ccc(NC(C)=O)cc2)cc1OC (stereo unspecified) -35.2%
CCCOC(=O)c1[nH]c2c(c1C)C(=O)CC(c1cccs1)C2 (stereo unspecified) 2.46%
CCN1C(=O)/C(=C\N2CCOCC2)SC1=S -3.91%
CN(CCc1cnn(C)c1)Cc1cn(C)nc1-c1ccccc1F -12.1%
Cc1ccc(NC(=O)c2sccc2C)cc1[N+](=O)[O-] -86.2%
COc1cc(OC)cc(C2=Cc3ccccc3C(CC(=O)c3ccco3)N2c2ccc(-c3cnc(OC)nc3)cc2)c1 (stereo unspecified) -30.9%
CN(C)c1ccc(NC(=S)N(CCc2ccccc2)C2CC(=O)N(c3c(Cl)cccc3Cl)C2=O)cc1 (stereo unspecified) 0.55%
CC(=O)Nc1ccc(S(=O)(=O)NCC(=O)OCc2cc(=O)oc3ccc4ccccc4c23)cc1 -8.3%
C/C(=N/NC(=S)Nc1ccccc1)c1ccc2c(c1)OCO2 -32%
CCC1CCCCN1C(=O)CSc1nc(C)cc(C)n1 (stereo unspecified) 7.45%
Cc1ccc(OCc2nnc(SC3CCc4ccccc4C3=O)n2C)cc1 (stereo unspecified) -9.34%
